Pemphigus Ab inh = blocks pemphigus antibody binding to human desmoglein-3. binding (percent of control), % at 10 µM. AID 588358. DSG3-coupled beads, scFv-anti-DSG3-GFP binding, flow cytometry; hits give low values. actives 0.48% (n = 310,000). P32926;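 active = binding more than 3 SD below its plate's average and above zero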;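 note: hits lower antibody fragment binding to DSG3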
PAFAH2 inh = PAFAH2 (human) inhibition. recombinant PAFAH2, FP-rhodamine activity probe, fluorescence polarization. inhibition, % at 3.39 µM. actives 0.99% (n = 340,000). AID 492956;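 active = inhibition above the mean over all tested compounds plus 3 SD, cut at about 30% in these data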;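 note: inhibitors block probe labeling of enzyme so polarization drops; 0% = enzyme with DMSO and 100% = wells lacking PAFAH2 protein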
pPAFAH FP inh = pPAFAH (human) enzyme inhibition. Q13093. inhibition, % at 3.39 µM. recombinant pPAFAH, FP-rhodamine probe fluorescence polarization. actives 1.5% (n = 330,000). AID 463082;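 active = inhibition above the mean inhibition across the screen plus 3 SD, cut at about 25% in these data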;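 note: inhibitors block binding of the rhodamine activity-based probe so polarization drops; 0% = enzyme with DMSO and 100% = wells lacking pPAFAH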
Target sequence (Q13093 whole entry, looked up): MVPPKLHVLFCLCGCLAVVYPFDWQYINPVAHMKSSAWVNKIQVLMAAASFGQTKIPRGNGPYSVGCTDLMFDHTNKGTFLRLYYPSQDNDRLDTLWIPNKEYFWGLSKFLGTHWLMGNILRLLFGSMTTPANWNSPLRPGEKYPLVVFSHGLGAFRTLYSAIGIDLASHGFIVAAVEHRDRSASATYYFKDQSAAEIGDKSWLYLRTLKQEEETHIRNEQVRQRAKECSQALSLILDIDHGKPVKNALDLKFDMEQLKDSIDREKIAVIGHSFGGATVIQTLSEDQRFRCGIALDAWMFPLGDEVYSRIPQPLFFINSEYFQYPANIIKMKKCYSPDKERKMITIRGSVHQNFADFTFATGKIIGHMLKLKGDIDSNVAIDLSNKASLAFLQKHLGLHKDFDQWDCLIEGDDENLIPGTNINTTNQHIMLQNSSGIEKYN
M18AAP inhibitor = PfM18AAP enzyme inhibition; recombinant PfM18AAP, H-Glu-NHMec fluorogenic cleavage; inhibition, % at 7.35 µM; actives 1.2% (n = 290,000);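 active = inhibition above the campaign mean inhibition over all tested compounds plus 3 SD, cut at about 28% in these data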;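 note: 0% = plate median of test compound wells and 100% = 2 mM ZnCl2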
PAFAH1B3 inh = inhibitors of human PAFAH1B3. Q15102. recombinant PAFAH1B3, FP-rhodamine probe, fluorescence polarization. inhibition, % at 3.39 µM. actives 0.28% (n = 340,000). AID 492972;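 active = inhibition above the screen-wide average of all tested compounds plus 3 SD, cut at about 25% in these data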;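 note: 0% = enzyme with DMSO only and 100% = wells lacking PAFAH1B3 protein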
PAFAH1B2 inh = blocks human PAF acetylhydrolase 1b catalytic subunit 2. recombinant PAFAH1B2, FP-rhodamine activity probe, fluorescence polarization. P68402. inhibition, % at 3.39 µM. actives 1.2% (n = 340,000);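 active = inhibition above the mean of all tested compounds plus 3 SD, cut at about 24% in these data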;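 note: 0% = enzyme with DMSO and 100% = wells lacking PAFAH1B2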
PAFAH1B3 confirm = confirmation of human PAFAH1B3 inhibitors. AID 493032. actives 30% (n = 390). recombinant PAFAH1B3, FP-Rh activity-based probe, fluorescence polarization. inhibition, % at 3.39 µM. shares compounds with PAFAH1B3 inh;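 active = average inhibition over triplicate runs above the hit cutoff set in the earlier primary screen, cut at about 25% in these data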;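 note: 0% = enzyme with DMSO and 100% = wells lacking PAFAH1B3 protein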
Active calls of the source: *; x = no result shown. Rows were chosen to be rich in hits. Some 3.8% of all compounds tested hit in one or more screens of this group.

SMILES	Pemphigus Ab inh	PAFAH2 inh	pPAFAH FP inh	M18AAP inhibitor	PAFAH1B3 inh	PAFAH1B2 inh	PAFAH1B3 confirm
Nc1ccc2nn(-c3ccc(F)cc3)nc2c1	107	6	5	8	28*	1	11
CCOc1cc2c(cc1/C=C1/NC(=O)N(CC(=O)OC)C1=O)OCO2	120	-3	-4	-7	6	3	x
CCc1nnc(NC(=O)c2sc3nc4cc(C)ccc4cc3c2N)s1	162	12	3	12	27*	19	20
COC/C=C/C1=CC2=CC(=O)C(C)(OC(=O)c3cnc4ccccc4n3)C(=O)C2=CN1c1ccc(OC)cc1 (configuration not stated)	102	14	19	x	7	4	x
COc1ccc(C(=O)OCC(=O)c2c(N)n(C)c(=O)n(C)c2=O)c(OC)c1OC	x	4	-4	x	26*	5	9
C=CCn1c(NC(=O)c2ccc(Br)o2)c(S(=O)(=O)c2ccccc2)c2nc3ccccc3nc21	126	25	6	4	53*	17	6
O=C(Nc1ccc(S(=O)(=O)NCc2ccccc2)cc1)c1ccc(Br)o1	103	-9	3	4	6	-1	x
O=C(NCc1ccco1)c1cccc(Nc2nc3ccc(Br)cc3[nH]2)c1	98	-17	20	2	32*	20	16
O=C(NCCOc1ccc(Cl)cc1)C1CC(=O)N(c2ccc3c(c2)OCCO3)C1 (configuration not stated)	105	2	2	x	7	3	x
Cc1ccc(S(=O)(=O)N2[C@@H](c3ccc(Cl)c(Cl)c3)C(C(=O)O)=C[C@H]2CC2CCCC2)cc1	105	-2	11	x	-5	23	x
Oc1ccc(Cl)cc1CNc1cccc2cccnc12	102	-3	21	31*	28*	17	6
CCOC(=O)c1c(NC(=O)c2ccco2)n(C2CCCCC2)c2nc3ccccc3nc12	120	16	6	4	59*	20	20
CC(=O)NC1(C(F)(F)F)C(=O)Nc2c1c(=O)[nH]c(=O)n2CC(C)C (configuration not stated)	104	-1	7	0	5	2	x
COc1ccc(C)cc1NC(=O)COC(=O)c1c(-c2ccccc2)noc1C	97	x	x	x	x	x	x
CNCc1ccccc1Sc1cccc(O)c1	102	-2	5	-1	-2	4	x
O=C(CSc1ccccn1)c1ccc(F)cc1	83	0	-3	9	4	-1	x
C[C@H](CO)N1C[C@H](C)[C@H](CN(C)S(=O)(=O)c2cccs2)Oc2ccc(NC(=O)Nc3ccc4c(c3)OCO4)cc2CC1=O	101	17	11	x	28*	18	12
O=c1[nH]c(Nc2ccc(F)cc2)cc2ccccc12	132	6	11	8	56*	10	20
O=[N+]([O-])c1ccc(-c2cn(-c3ccccc3)c(=S)[nH]2)cc1	132	0	8	27	6	-3	x
C=CCn1c(O)c(N=Nc2ccccc2O)c2ccccc21	117	4	14	x	26*	13	13
COc1ccncc1-c1ccc(C2=CC(=O)CC(C)(C)C2=O)cc1	101	x	x	x	x	x	x
Cc1cccc(NC(=O)NNC(=O)c2ccc3ccccc3c2O)c1	x	-6	x	27	43*	18	82*
O=C1C(Cl)=C(N2CCC(C(=O)O)CC2)C(=O)c2ccccc21	92	21	13	9	41*	23	32*
O=C(O)c1ccc(NC2=C(n3nnc4ccccc43)C(=O)c3ccccc3C2=O)cc1	96	7	1	0	29*	10	26*
Cc1nc2ccccc2c(=O)n1/N=C/c1ccc(OC(F)F)cc1	103	7	4	-11	1	0	x
SMILES	Pemphigus Ab inh	PAFAH2 inh	pPAFAH FP inh	M18AAP inhibitor	PAFAH1B3 inh	PAFAH1B2 inh	PAFAH1B3 confirm
C=CCn1c(-c2cccn(Cc3ccccc3)c2=O)n[nH]c1=S	103	5	0	8	3	7	x
Cc1ccc(S(=O)(=O)N2CCOCC2)cc1C(=O)N1CCN(c2ccc(C(F)(F)F)cn2)CC1	x	11	10	x	9	4	x
CC(=O)c1cccc(N(C(=O)CNC(=O)c2ccco2)C(C(=O)NC2CCCC2)c2ccco2)c1 (configuration not stated)	98	1	7	4	0	-1	x
O=C1N/C(=C\c2ccc(O)cc2)C(=O)c2ccccc21	128	3	3	21	33*	10	25
O=C1c2cccc3c([N+](=O)[O-])ccc(c23)C(=O)N1c1ccccn1	90	6	10	-1	29*	13	39*
Cc1ccc(CCNC(=O)CN(C)S(=O)(=O)c2ccc3c(c2)n(C)c(=O)c(=O)n3C)cc1	94	8	1	-3	7	17	x
CC(C)n1cnc2c(NCc3ccccc3)cc(N[C@H](C)CO)cc21	107	18	10	x	43*	12	35*
COc1ccc(C2C=C(c3ccc(C)c(C)c3)Nc3ncnn32)c(OC)c1OC (configuration not stated)	104	3	3	11	10	6	x
CCn1c(O)c(/C=C/C=C/C=Nc2ccccc2)sc1=S	98	-5	18	14	-7	-8	x
COC(=O)c1cc2c(n1S(=O)(=O)c1ccc(C)cc1)C(=O)C(=O)c1[nH]cc(C(=O)OCc3ccccc3)c1-2	79	13	x	x	39*	7	34*
O=C(N1CCCCC1)C12CC3CC(C1)CC(C(=O)N1CCCCC1)(C3)C2	x	0	8	-1	39*	3	10
COc1ccc(/C=C/C(=O)NC(=S)Nc2cc([N+](=O)[O-])ccc2O)cc1OC	85*	9	18	0	35*	18	31*
S=c1[nH]nc(COc2ccccc2)n1/N=C/C=C/c1ccccc1	102	5	7	4	4	8	x
C=CCn1c(N)c(C(=O)NCC2CCCO2)c2nc3ccccc3nc21 (configuration not stated)	115	-3	11	-1	26*	5	7
Cc1cc(C)nc(N2CCC(C(=O)Nc3ccc(Oc4ccccc4)cc3)CC2)n1	102	5	-2	-4	108*	2	10
COc1cc(C(=O)N/N=C/c2cn(Cc3cccc(F)c3)c3ccccc23)ccc1O	109	-14	x	15	34*	10	18
O=C1C=C(N(CCO)Cc2ccccc2)c2ccccc2C1=O	103	20	x	-2	44*	10	29*
CC(=O)c1c(C)oc2c1C(=O)c1ccccc1C2=O	93	4	0	-2	28*	7	21
O=C(Cn1c(=S)[nH]c2ccccc2c1=O)N1CCN(c2ccccc2)CC1	109	-25	7	-5	26*	-14	11
Nc1nc(NCc2ccco2)nn1-c1ccccc1	104	5	3	7	26*	7	8
Cc1cc(=O)n2[nH]c(SCc3c(F)cccc3Cl)nc2n1	110	21	-1	x	-1	6	x
CN=c1scc(C)n1/N=C/c1ccc(O)cc1	114	-3	-1	16	11	2	x
CCC[C@H]1NC(=O)[C@H](C)N(C)C(=O)C(C)(C)C(=O)C(C)NC(=O)[C@H](Cc2ccc(OC)cc2)N(C)C(=O)[C@H](C(C)C)N(C)C(=O)CNC(=O)[C@H](CC(C)C)N(C)C(=O)CNC(=O)[C@H]([C@@H](C)CC)OC(=O)[C@H]1C (some centres not stated)	x	x	5	x	x	x	x

Assay outcomes deposited in PubChem by several laboratories.
